A short description of the test: HT29 colon tumor cell growth inhibition, primary screen, imaging, high content imaging, 72 h, CellTiter-Glo (AID 772).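 On condensed nuclei: condensed means nuclear area below control median minus 1.5 SD.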 Particulars: HCS imaging cell count, at 10 µM, stronger effect = higher value; for condensed nuclei: measured here: percent cells with condensed nuclei. Background: Cellular ATP, detected with luciferase, serves as a proxy for viable cell number.
The mark [1] stands for this setting: measured here: ATP CellTiter-Glo viability.

Each structure is given as a SMILES string. Out of some 3,300 compounds screened, about 20 (0.6%) were called active.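 How the source made its calls: active means growth inhibition above 90%, meaning viable cell count cut by more than 90% versus vehicle controls; inactive means growth inhibition below 90%.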 This excerpt belongs to a sample that is enriched for actives.

Drawing on PubChem BioAssay AID772 (SRMLSC, 2007), this text covers growth inhibition and condensed nuclei for 37 molecules.

For the molecule `COCCCNC(=O)C(C#N)c1nc2ccccc2nc1N1CCN(Cc2ccccc2)CC1` (stereo unspecified), the growth inhibition was 0% (inactive) and the condensed nuclei stood at 4.88%. In addition, the growth inhibition under setting [1] is 11.6%.
Taken in the same sequence, the figures for `Cc1c(C(=O)O)sc(=S)n1-c1ccccc1` were 46.5% (inactive), 3.47% and 9.56%.
Taken in the same sequence, the figures for `Cc1cc(COc2ccccc2OCCN2CCN(C)CC2)no1` were 4.14% (inactive), 1.56% and 10.2%.
Taken in the same sequence, the figures for `CN(C)CC(O)COc1ccc(C(C)(C)c2ccc(OCC(O)CN(C)C)cc2)cc1` (stereo unspecified) were 61.9% (inactive), 18.1% and 98.3%.
Turning to `CNc1nc(C)c(C#N)cc1C(C)=O`, the growth inhibition is 82.9% (inactive) and the condensed nuclei was 1.85%. In addition, under setting [1], the growth inhibition is 37.9%.
Take `COC(=O)NC(Nc1sc2c(c1C(N)=O)CCCC2)(C(=O)OC)C(F)(F)F` (stereo unspecified): the growth inhibition is -86.9% (inactive) and the condensed nuclei worked out at 3.2%. Under setting [1], the growth inhibition was -40.6%.
Taken in the same sequence, the figures for `N#Cc1nc(-c2cccs2)oc1NCc1ccc2c(c1)OCO2` were 48% (inactive), 3.78% and 8.08%.
Taken in the same sequence, the figures for `CCOC(=O)CSc1nnc2n(Cc3ccccc3)c(=O)c3c4c(sc3n12)CCC4` were 17.8% (inactive), 16.9% and -5.86%.
As for `CC1(C(=O)CSc2n[nH]c(-c3ccccc3Cl)n2)CCC(=O)O1` (stereo unspecified), the growth inhibition is -77.2% (inactive) and the condensed nuclei was 2.66%. Further, the growth inhibition under setting [1] is -34.5%.
Taken in the same sequence, the figures for `CC1(C)CC(=O)C(C=NCC(O)c2ccccc2)=C(O)C1` (stereo unspecified) were 1.15% (inactive), 3.13% and -3.71%.
Consider `Cn1c(SCC(=O)NCc2ccccc2)nc2ccccc21`, for which the growth inhibition was 59.6% (inactive) and the condensed nuclei was determined as 4.29%. Also, under setting [1], the growth inhibition came out at 2.57%.
For `C=CCOC(=O)C(C#N)c1nc2ccccc2nc1N1CCN(c2ccccc2OCC)CC1` (stereo unspecified), the growth inhibition is -8.05% (inactive) and the condensed nuclei turned out to be 3.97%. Moreover, the growth inhibition under setting [1] was -23.8%.
Taken in the same sequence, the figures for `CC1(c2ccco2)NC(=O)NC1=O` (stereo unspecified) were 16.9% (inactive), 12.6% and 7.41%.
Taken in the same sequence, the figures for `CC(C)Sc1nnc2n(CCc3ccccc3)c(=O)c3c4c(sc3n12)COC(C)(C)C4` were 0.75% (inactive), 1.47% and -42.2%.
Taken in the same sequence, the figures for `Cn1c(=O)c2c(nc(Br)n2Cc2ccc3ccccc3c2)n(C)c1=O` were 57.1% (inactive), 5.08% and 9.53%.
As to `N#CC1=C(N)OC2=C(C(=O)CCC2)C1CCc1ccccc1` (stereo unspecified), the growth inhibition is 12% (inactive) and the condensed nuclei came out at 5.15%. In addition, under setting [1], the growth inhibition was -15.7%.
Taken in the same sequence, the figures for `COc1ccc(N2CCN(c3oc(COc4ccc(Cl)cc4)nc3C#N)CC2)cc1` were 92.4% (active), 23.8% and 87.2%.
As to `C=CCn1cnc2c(c1=O)c1nc3ccccc3nc1n2-c1ccc(C)cc1`, the growth inhibition was 31.2% (inactive) and the condensed nuclei stood at 2.48%. The growth inhibition under setting [1] is -2.67%.
For the molecule `CCOC(=O)c1ccc(N=Cc2nc(-c3ccccc3)oc2OC(C)=O)cc1`, the growth inhibition was 6.56% (inactive) and the condensed nuclei was found to be 12.1%. Also, the growth inhibition under setting [1] was determined as -17.5%.
Taken in the same sequence, the figures for `CCOC(=O)CSc1nc(NC#N)nc(N(CC)CC)n1` were -10.6% (inactive), 2.47% and -34.2%.
On to `CCN(CC)C(=O)CSc1nc2ccccc2c(=O)n1CC1CCCCC1`, for which the growth inhibition is 65.6% (inactive) and the condensed nuclei was 18.9%. Moreover, the growth inhibition under setting [1] is 31.7%.
Taken in the same sequence, the figures for `N#Cc1nc(COc2ccc(Br)cc2)oc1N1CCCC1` were 31.9% (inactive), 13.2% and -4.22%.
Regarding `CC1(C)NC(=O)N(CC(O)COc2ccccc2C(=O)Nc2ccccc2)C1=O` (stereo unspecified), the growth inhibition was -19.4% (inactive) and the condensed nuclei turned out to be 5.25%. Moreover, under setting [1], the growth inhibition amounted to -40.4%.
Taken in the same sequence, the figures for `CCCCCC1CC(CC#CCN2CCOCC2)C(=O)O1` (stereo unspecified) were -6.01% (inactive), 3.8% and -22.1%.
On to `N#CC1=C(C=Nc2ccccc2O)CCC1`, for which the growth inhibition is 2.22% (inactive) and the condensed nuclei stood at 1.93%. The growth inhibition under setting [1] is -3.16%.
Taken in the same sequence, the figures for `Cc1cc(C)cc(CC2CC(=O)N(c3cc(C)on3)C2=O)c1` (stereo unspecified) were 2.63% (inactive), 7.19% and -16.1%.
Regarding `Cc1nc2ccccn2c(=O)c1CCN1CCC(C(=O)c2ccc(F)cc2)CC1`, the growth inhibition was 73.8% (inactive) and the condensed nuclei is 24.8%. In addition, the growth inhibition under setting [1] is 86.5%.
Taken in the same sequence, the figures for `CCN(CC)CCN1C(=O)C(O)=C(C(=O)c2ccco2)C1c1ccccn1` (stereo unspecified) were -51.4% (inactive), 2.14% and -77%.
For `O=C(c1ccc2c3c(cccc13)C(=O)N(O)C2=O)N1CCCCC1`, the growth inhibition was 63.6% (inactive) and the condensed nuclei was found to be 16.2%. Moreover, the growth inhibition under setting [1] stood at 65.6%.
Taken in the same sequence, the figures for `CCOC(=O)c1sc(-n2[nH]c(C)cc2=O)nc1C` were 14.3% (inactive), 1.46% and -4.21%.
Taken in the same sequence, the figures for `Cc1ccccc1C(=O)c1ccc2c(c1)n(C)c(=O)n2C` were -2.53% (inactive), 3.03% and -7.19%.
Taken in the same sequence, the figures for `N#C/C(=N\O)c1nc(-c2ccccc2)cs1` were -131% (inactive), 3.16% and -49.8%.
Regarding `COC(=O)CC1SC(=O)NC1=O` (stereo unspecified), the growth inhibition is -1.44% (inactive) and the condensed nuclei was determined as 4.51%. Moreover, under setting [1], the growth inhibition is -13%.
Taken in the same sequence, the figures for `COc1ccc2[nH]c(C)c(C(=O)CN3CCN(C(=O)c4ccco4)CC3)c2c1` were -20.9% (inactive), 3.46% and -49.5%.
Taken in the same sequence, the figures for `COC(=O)/C=c1/s/c(=C(/C#N)C(=O)N2CCOCC2)n(-c2ccccc2)c1=O` were -9.52% (inactive), 5.81% and -73%.
Taken in the same sequence, the figures for `Cc1ccc(OCC(=O)NCC(=O)n2nc(C)cc2C)cc1` were -54.1% (inactive), 2.73% and -44.3%.
`C=CCc1cccc(/C=N/c2ncn[nH]2)c1O`: the growth inhibition is -6.01% (inactive) and the condensed nuclei worked out at 2.92%. Also, the growth inhibition under setting [1] amounted to -17.7%.
